The source of these data is PubChem BioAssay (EPA / NIEHS).

“And” between values parts separate entries of the source, which are not always exact repeats. Equal values may be shown once. Some compounds were tested as several samples or in several runs, with calls that do not always agree. The source made the active and inactive calls. How the source made its calls: active means hit-call score of the fitted dose curve at least 0.9, where 1 is the maximum; inactive means score below 0.9.

Holding throughout (details): mRNA level, 48 h; actives raise or lower the signal
Read-out in assay [1]: Lipoprotein lipase (LPL), LPL (gene 4023)
In words: LTEA_HepaRG_LPL: Life Technologies and Expression Analysis (LTEA) Assay for Lipoprotein lipase (LPL) using HepaRG (AID 2283515). The procedure, abridged:
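Differentiated HepaRG cells, plated 48 h, then exposed 48 h in serum-free induction medium to 8 concentrations (top 100 uM, half-log steps) in 0.5% DMSO, duplicate. LPL mRNA measured by qRT-PCR, normalized to ACTB, GAPDH and POLR2A.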

Read-out in assay [2]: MicroRNA 122 (MIR122), gene 406906
In words: LTEA_HepaRG_MIR122: Life Technologies and Expression Analysis (LTEA) Assay for MicroRNA 122 (MIR122) using HepaRG (AID 2283516). Further: the transcript read is the microRNA miR-122. The procedure, abridged: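 Differentiated human HepaRG cells in serum-free induction medium exposed 48 h to 8 half-log concentrations from 100 uM in 0.5% DMSO, duplicate. MIR122 quantified by Fluidigm TaqMan qRT-PCR, normalised to ACTB, GAPDH, POLR2A; fold change fitted bidirectionally versus DMSO.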

Read-out in assay [3]: matrix metalloproteinase-10 (MMP10), MMP10 (gene 4319)
In words: LTEA_HepaRG_MMP10: Life Technologies and Expression Analysis (LTEA) Assay for matrix metalloproteinase-10 (MMP10) using HepaRG (AID 2283517). The procedure, abridged: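 Differentiated HepaRG cells in serum-free induction medium exposed 48 h in duplicate to 8-point half-log series up to 100 uM in 0.5% DMSO. mRNA quantified by qRT-PCR, normalised to ACTB, GAPDH, POLR2A; bidirectional fit versus DMSO.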

Read-out in assay [4]: MYC, MYC (gene 4609)
The assay is described as follows: LTEA_HepaRG_MYC: Life Technologies and Expression Analysis (LTEA) Assay for MYC using HepaRG (AID 2283518). The method, boiled down:
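Differentiated human HepaRG cells, plated 48 h then switched to serum-free induction medium, were exposed in duplicate for 48 h to 8-point half-log series up to 100 uM in 0.5% DMSO. MYC mRNA measured by qRT-PCR, normalized to ACTB/GAPDH/POLR2A.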

Read-out in assay [5]: matrix metalloproteinase-3 (MMP3), MMP3 (gene 4314)
In words: LTEA_HepaRG_MMP3: Life Technologies and Expression Analysis (LTEA) Assay for matrix metalloproteinase-3 (MMP3) using HepaRG (AID 2283519). The procedure, abridged:
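HepaRG cells (~100,000/well) in serum-free induction medium were dosed in duplicate for 48 h with an 8-point half-log series from 100 uM, 0.5% DMSO. MMP3 mRNA was quantified by Fluidigm TaqMan qRT-PCR, normalized to three housekeeping genes.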

Read-out in assay [6]: Paternally Expressed 10 (PEG10), PEG10 (gene 23089)
The assay is described as follows: LTEA_HepaRG_PEG10: Life Technologies and Expression Analysis (LTEA) Assay for Paternally Expressed 10 (PEG10) using HepaRG (AID 2283520). The procedure, abridged: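 Differentiated HepaRG cells exposed 48 h in serum-free induction medium to eight half-log concentrations topping at 100 uM, 0.5% DMSO, in duplicate. PEG10 mRNA quantified by TaqMan qRT-PCR, normalized to ACTB, GAPDH and POLR2A; bidirectional fit versus DMSO.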

Read-out in assay [7]: Protein phosphatase 2A (PPP2R4), PTPA (gene 5524)
In words: LTEA_HepaRG_PPP2R4: Life Technologies and Expression Analysis (LTEA) Assay for Protein phosphatase 2A (PPP2R4) using HepaRG (AID 2283522). The method, boiled down:
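Differentiated human HepaRG cells in serum-free induction medium were exposed 48 h to 8 concentrations (top 100 µM, half-log steps, duplicate) in 0.5% DMSO. PPP2R4 mRNA was measured by TaqMan qRT-PCR, normalised to ACTB, GAPDH and POLR2A, and fitted bidirectionally versus DMSO.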

Read-out in assay [8]: Phosphatase and tensin (PTEN), PTEN (gene 5728)
The assay is described as follows: LTEA_HepaRG_PTEN: Life Technologies and Expression Analysis (LTEA) Assay for Phosphatase and tensin (PTEN) using HepaRG (AID 2283523). The method, boiled down: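 HepaRG cells, 48 h after plating, exposed in duplicate for 48 h in serum-free induction medium to 8 half-log concentrations up to 100 uM (0.5% DMSO). PTEN mRNA by qRT-PCR, normalized to ACTB, GAPDH, POLR2A; bidirectional fit versus DMSO.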

Read-out in assay [9]: solute carrier (SLC22A1), SLC22A1 (gene 6580)
The assay is described as follows: LTEA_HepaRG_SLC22A1: Life Technologies and Expression Analysis (LTEA) Assay for solute carrier (SLC22A1) using HepaRG (AID 2283524). The procedure, abridged: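 Differentiated human HepaRG cells in serum-free induction medium, exposed 48 h in duplicate to 8-point half-log series from 100 µM top in 0.5% DMSO. SLC22A1 mRNA by TaqMan qRT-PCR normalized to ACTB, GAPDH, POLR2A; bidirectional fit versus DMSO.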

Read-out in assay [10]: Pyruvate Dehydrogenase Kinase 4 (PDK4), PDK4 (gene 5166)
The assay is described as follows: LTEA_HepaRG_PDK4: Life Technologies and Expression Analysis (LTEA) Assay for Pyruvate Dehydrogenase Kinase 4 (PDK4) using HepaRG (AID 2283525). The method, boiled down: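 HepaRG cells plated 48 h, then switched to serum-free induction medium and exposed in duplicate for 48 h to 8 half-log concentrations from 100 uM in 0.5% DMSO. PDK4 mRNA measured by qRT-PCR, normalized to ACTB, GAPDH and POLR2A; bidirectional fit versus DMSO.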

Read-out in assay [11]: NAD(P)H dehydrogenase [quinone] 1 (NQO1), NQO1 (gene 1728)
The assay is described as follows: LTEA_HepaRG_NQO1: Life Technologies and Expression Analysis (LTEA) Assay for NAD(P)H dehydrogenase [quinone] 1 (NQO1) using HepaRG (AID 2283526). The method, boiled down: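 Differentiated human HepaRG cells in serum-free induction medium, dosed in duplicate for 48 h at 8 half-log concentrations up to 100 uM in 0.5% DMSO. NQO1 mRNA by qRT-PCR normalized to ACTB, GAPDH, POLR2A; bidirectional fit versus DMSO baseline.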

Read-out in assay [12]: Nuclear factor erythroid 2-related factor 2 (Homo sapiens) (UniProt Q16236)
In words: LTEA_HepaRG_NFE2L2: Life Technologies and Expression Analysis (LTEA) Assay for Nuclear factor erythroid 2-related factor 2 (NFE2L2) Transcription Factor using HepaRG (AID 2283527). The method, boiled down:
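Differentiated human HepaRG cells, serum-free induction medium, exposed 48 h in duplicate to eight half-log concentrations up to 100 uM in 0.5% DMSO. NFE2L2 mRNA by Fluidigm TaqMan qRT-PCR, normalised to ACTB, GAPDH, POLR2A; bidirectional change versus DMSO.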

Read-out in assay [13]: succinate dehydrogenase complex iron sulfur subunit B (SDHB), SDHB (gene 6390)
In words: LTEA_HepaRG_SDHB: Life Technologies and Expression Analysis (LTEA) Assay for succinate dehydrogenase complex iron sulfur subunit B (SDHB) using HepaRG (AID 2283528). The method, boiled down:
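HepaRG cells (~100,000/well, plated 48 h) exposed in duplicate for 48 h in serum-free induction medium to 8-point half-log series from 100 uM in 0.5% DMSO; mRNA by qRT-PCR normalised to ACTB, GAPDH, POLR2A; bidirectional fit versus DMSO.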

Read-out in assay [14]: Signal transducer and activator of transcription 3 (Homo sapiens) (UniProt P40763)
In words: LTEA_HepaRG_STAT3: Life Technologies and Expression Analysis (LTEA) Assay for Signal transducer and activator of transcription (STAT3) using HepaRG (AID 2283529). The procedure, abridged:
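Differentiated HepaRG cells, serum-free induction medium, dosed 48 h in duplicate, 8 half-log concentrations from 100 uM in 0.5% DMSO. STAT3 mRNA by qRT-PCR, normalised to ACTB, GAPDH, POLR2A; bidirectional fit versus DMSO.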

Read-out in assay [15]: solute carrier (SLCO1B1), SLCO1B1 (gene 10599)
In words: LTEA_HepaRG_SLCO1B1: Life Technologies and Expression Analysis (LTEA) Assay for solute carrier (SLCO1B1) using HepaRG (AID 2283530). The method, boiled down:
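Differentiated human HepaRG cells, plated 48 h, switched to serum-free induction medium and exposed in duplicate for 48 h to 8 half-log concentrations (top 100 uM) in 0.5% DMSO. SLCO1B1 mRNA by TaqMan qRT-PCR, normalized to ACTB/GAPDH/POLR2A.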

Read-out in assay [16]: sulfotransferase 2A1 (SULT2A1), SULT2A1 (gene 6822)
In words: LTEA_HepaRG_SULT2A1: Life Technologies and Expression Analysis (LTEA) Assay for sulfotransferase 2A1 (SULT2A1) using HepaRG (AID 2283531). The procedure, abridged:
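Differentiated human HepaRG cells in serum-free induction medium were exposed for 48 h to eight half-log concentrations (top 100 uM, 0.5% DMSO). SULT2A1 mRNA was measured by qRT-PCR, normalized to ACTB, GAPDH and POLR2A, and fitted bidirectionally against DMSO.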

Read-out in assay [17]: Transforming Growth Factor (TGFA), TGFA (gene 7039)
The assay is described as follows: LTEA_HepaRG_TGFA: Life Technologies and Expression Analysis (LTEA) Assay for Transforming Growth Factor (TGFA) using HepaRG (AID 2283532). The method, boiled down:
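Differentiated HepaRG cells exposed 48 hours in serum-free induction medium, 0.5% DMSO vehicle, 8-point half-log series from 100 uM, in duplicate. TGFA mRNA by TaqMan qRT-PCR, normalised to ACTB, GAPDH, POLR2A; bidirectional fit versus DMSO.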

Read-out in assay [18]: Transforming Growth Factor (TGFB1), TGFB1 (gene 7040)
In words: LTEA_HepaRG_TGFB1: Life Technologies and Expression Analysis (LTEA) Assay for Transforming Growth Factor (TGFB1) Transporter using HepaRG (AID 2283533). The procedure, abridged:
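Differentiated human HepaRG cells in serum-free induction medium were exposed in duplicate for 48 h to eight concentrations (top 100 uM, half-log steps, 0.5% DMSO). TGFB1 mRNA was quantified by qRT-PCR, normalized to ACTB, GAPDH, POLR2A, and fitted bidirectionally against DMSO.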

Read-out in assay [19]: TIMP1, TIMP1 (gene 7076)
In words: LTEA_HepaRG_TIMP1: Life Technologies and Expression Analysis (LTEA) Assay for TIMP1 using HepaRG (AID 2283534).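 Further: TaqMan qRT-PCR signal normalized to ACTB GAPDH and POLR2A housekeeping genes.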 The procedure, abridged:
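Differentiated human HepaRG cells in serum-free induction medium were exposed 48 h to chemicals (8 half-log concentrations, top 100 uM, 0.5% DMSO). TIMP1 mRNA was quantified by TaqMan qRT-PCR, normalized to ACTB/GAPDH/POLR2A; bidirectional fit versus DMSO.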

Chain of Nuclear factor erythroid 2-related factor 2 (Homo sapiens) (Q16236 whole entry, looked up): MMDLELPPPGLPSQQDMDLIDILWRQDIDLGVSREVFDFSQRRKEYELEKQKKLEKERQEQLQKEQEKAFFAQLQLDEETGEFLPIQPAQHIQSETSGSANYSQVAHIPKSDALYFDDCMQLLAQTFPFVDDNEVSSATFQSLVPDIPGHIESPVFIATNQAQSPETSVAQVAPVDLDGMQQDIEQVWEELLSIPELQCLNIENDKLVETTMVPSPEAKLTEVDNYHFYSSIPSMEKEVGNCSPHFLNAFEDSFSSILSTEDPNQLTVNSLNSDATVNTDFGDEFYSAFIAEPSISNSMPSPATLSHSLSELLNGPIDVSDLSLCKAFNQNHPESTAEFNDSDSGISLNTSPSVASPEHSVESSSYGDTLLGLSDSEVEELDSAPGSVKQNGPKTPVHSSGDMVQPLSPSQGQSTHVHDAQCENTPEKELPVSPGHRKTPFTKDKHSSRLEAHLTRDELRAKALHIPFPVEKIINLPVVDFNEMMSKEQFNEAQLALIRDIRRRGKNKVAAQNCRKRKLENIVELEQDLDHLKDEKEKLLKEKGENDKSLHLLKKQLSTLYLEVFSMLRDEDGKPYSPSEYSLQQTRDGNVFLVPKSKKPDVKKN
Chain of Signal transducer and activator of transcription 3 (Homo sapiens) (P40763 whole entry, looked up): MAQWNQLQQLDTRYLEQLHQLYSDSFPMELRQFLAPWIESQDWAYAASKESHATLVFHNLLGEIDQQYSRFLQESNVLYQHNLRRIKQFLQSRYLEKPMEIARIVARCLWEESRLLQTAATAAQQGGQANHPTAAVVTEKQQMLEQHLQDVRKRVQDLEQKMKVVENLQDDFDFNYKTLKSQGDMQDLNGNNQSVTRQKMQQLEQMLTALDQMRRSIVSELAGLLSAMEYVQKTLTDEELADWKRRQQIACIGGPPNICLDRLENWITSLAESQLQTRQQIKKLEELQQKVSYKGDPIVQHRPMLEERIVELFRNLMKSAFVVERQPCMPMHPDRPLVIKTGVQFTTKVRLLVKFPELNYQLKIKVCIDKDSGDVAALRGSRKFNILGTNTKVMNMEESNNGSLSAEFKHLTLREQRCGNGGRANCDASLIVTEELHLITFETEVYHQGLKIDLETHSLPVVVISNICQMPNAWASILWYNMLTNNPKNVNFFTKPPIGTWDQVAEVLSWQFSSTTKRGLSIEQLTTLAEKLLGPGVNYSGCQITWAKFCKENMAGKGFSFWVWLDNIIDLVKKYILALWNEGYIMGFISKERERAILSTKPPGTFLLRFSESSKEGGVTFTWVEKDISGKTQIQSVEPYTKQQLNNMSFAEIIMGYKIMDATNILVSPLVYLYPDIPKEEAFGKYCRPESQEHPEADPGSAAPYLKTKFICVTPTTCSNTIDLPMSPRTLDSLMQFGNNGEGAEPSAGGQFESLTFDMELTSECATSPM

Broadly, the AC50 is the concentration at which the activity in the assay is half-maximal. As to `Cc1cc(Cl)ccc1OCC(=O)O`, the compound was called inactive in assay [1], in assay [2], in [3], in [4], in assay [5] and in assay [7]. Besides, the compound was called inactive in [8], in assay [9], in assay [11], in [12], in assay [13] and in [14]. The call in [15], in [17], in assay [18] and in [19] was inactive. The concentration at half-maximal activity (AC50) in [6] is 9.94 µM (active); in assay [10], 35.5 µM (active); in assay [16], 85.8 µM (active).
With `CO/C=C(/C(=O)OC)c1ccccc1Oc1cc(Oc2ccccc2C#N)ncn1`, the concentration at half-maximal activity (AC50) is 82.4 µM (active) and 82.1 µM (active) and 85.2 µM (active) in [1]; 72 µM (active) and 83.7 µM (active) and 74.3 µM (active) in [2]; 81 µM (active) and 66.5 µM (active) and 34.6 µM (active) in assay [3]; 77.8 µM (active) and 90 µM (active) and 90.3 µM (active) in assay [4]; 83.2 µM (active) and 79.1 µM (active) and 78.9 µM (active) in assay [5]; 27.9 µM (active) and 26.6 µM (active) and 17.5 µM (active) in assay [6]. The AC50 is 78 µM (active) and 70.5 µM (active) and 68.7 µM (active) in [9]; 18.6 µM (active) in [10]; 77.7 µM (active) and 74.5 µM (active) in [12]; 76.2 µM (active) and 72.9 µM (active) and 75.6 µM (active) in assay [15]; 80.9 µM (active) and 81.2 µM (active) and 94.4 µM (active) in assay [16]; 84.4 µM (active) and 81.8 µM (active) and 84.8 µM (active) in assay [17]. Further, the compound was classed as inactive in assay [7], in [8], in assay [10], in assay [11], in [12] and in assay [13]. The compound was called inactive in [14], in assay [18] and in [19].
